Screening data as filed in PubChem.
PAFAH2 FP inh – PAFAH2 (human) inhibition | inhibition, % at 3.39 µM | hit rate 0.99% among 340,000 | Q99487 | recombinant PAFAH2, FP-rhodamine activity probe, fluorescence polarization;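 active = inhibition above the mean over all tested compounds plus 3 SD, cut at about 30% in these data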;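 note: inhibitors block probe labeling of enzyme so polarization drops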
DAGLB inhibitor – diacylglycerol lipase beta (human) inhibition; inhibition, % at 5.17 µM; hit rate 0.059% among 340,000; Q8NCG7; HEK293T DAGLB membrane lysate, EnzChek fluorogenic substrate; AID 504411; in the data active = inhibition above about 34%
pPAFAH FP inh – pPAFAH (human) enzyme inhibition. Q13093. recombinant pPAFAH, FP-rhodamine probe fluorescence polarization. hit rate 1.5% among 330,000. inhibition, % at 3.39 µM. AID 463082;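 active = inhibition above the mean inhibition across the screen plus 3 SD, cut at about 25% in these data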;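 note: inhibitors block binding of the rhodamine activity-based probe so polarization drops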
PAFAH1B3 FP inh – blocks human PAF acetylhydrolase 1B catalytic subunit 3. hit rate 0.28% among 340,000. Q15102. inhibition, % at 3.39 µM. recombinant PAFAH1B3, FP-rhodamine probe, fluorescence polarization;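 active = inhibition above the screen-wide average of all tested compounds plus 3 SD, cut at about 25% in these data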
Target sequence (Q15102 whole entry, looked up): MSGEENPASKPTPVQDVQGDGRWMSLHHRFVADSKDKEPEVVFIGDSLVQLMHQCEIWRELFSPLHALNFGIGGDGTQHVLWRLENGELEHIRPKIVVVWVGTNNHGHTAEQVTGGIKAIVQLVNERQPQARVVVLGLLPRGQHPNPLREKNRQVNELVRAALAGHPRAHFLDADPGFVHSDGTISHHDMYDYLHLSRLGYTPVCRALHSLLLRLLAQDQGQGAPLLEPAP
PAFAH1B2 FP inh – inhibitors of human PAFAH1B2. P68402. recombinant PAFAH1B2, FP-rhodamine activity probe, fluorescence polarization. inhibition, % at 3.39 µM. hit rate 1.2% among 340,000. AID 492953;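 active = inhibition above the mean of all tested compounds plus 3 SD, cut at about 24% in these data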
Target sequence (P68402 whole entry, looked up): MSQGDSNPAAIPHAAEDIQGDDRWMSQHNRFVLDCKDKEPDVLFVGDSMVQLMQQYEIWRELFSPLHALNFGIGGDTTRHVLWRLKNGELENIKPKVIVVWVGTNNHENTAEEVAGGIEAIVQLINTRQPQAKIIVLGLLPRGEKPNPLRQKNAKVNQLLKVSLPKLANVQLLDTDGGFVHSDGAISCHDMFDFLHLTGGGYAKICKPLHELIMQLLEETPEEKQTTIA
ATG4B inhibitor – ATG4B (human) cysteine protease inhibition; Q9Y4P1; ATG4B cleavage of LC3-PLA2, NBD-HPC fluorescence, 1 h; inhibition, % at 8.33 µM; hit rate 0.51% among 340,000; AID 504462; in the data active = inhibition above about 40%
Large screens that a line does not name were inactive. The list is not random: actives were taken first. Their share in the collection is about 3%.

Cc1ccc(C)c(N2CCN(C(=O)c3ccc(Cn4c(=S)[nH]c5ccc(N6CCOCC6)cc5c4=O)cc3)CC2)c1	pPAFAH FP inh 27
CCN(Cc1ccccc1)C(=O)CCc1nnc(CCCc2ccccc2)o1	PAFAH1B2 FP inh 26
O=C(NC(=S)NCCN1CCOCC1)c1ccc(Cl)cc1	none
CC(=O)Nc1ccc(C(=O)OCC(=O)Nc2ccccc2Sc2ccccc2)cc1	none
COC(=O)c1cc(S(=O)(=O)NCc2cccs2)c[nH]1	none
Cc1ccc(S(=O)(=O)N2CCN(C)CC2)c2nsnc12	none
Cc1cccc(C(=O)OC(C)C(=O)N2CCc3ccccc3C2)c1C (stereo not drawn)	none
CS(=O)(=O)c1ccc(Cl)c(NC(=O)COC(=O)c2ccc(S(=O)(=O)N3CCCC3)cc2)c1	none
O=c1[nH]c(SCc2ccc(Cl)cc2)nc2ccccc12	PAFAH1B2 FP inh 26
COCCN(C(=S)Nc1cccc(C)c1)C(C)c1cccs1 (stereo not drawn)	none
COCc1cc(C)nc(SCC(=O)Nc2ccc(N3CCOCC3)cc2)c1C#N	none
CCN(c1ccccc1)S(=O)(=O)c1ccc(Cl)c(NC(=O)CN2CCCCCC2)c1	none
COc1ccc(C(=S)N2CCOCC2)cc1OS(=O)(=O)c1ccc(Br)cc1	PAFAH1B2 FP inh 34
COc1ccc(S(=O)(=O)N2CCOCC2)cc1NC(=O)CN1CCCCCC1	none
COc1ccc(-c2cc(-c3ccc(OC)c(OC)c3)n[nH]2)c(O)c1	pPAFAH FP inh 25
O=C1N=C(N2C=CC(=C3C=CNC=C3)C=C2)/C(=C/N=NC(=O)c2ccccc2O)S1	pPAFAH FP inh 26
COc1cc(-c2cc(-c3ccc(O)cc3)nc(N)c2C#N)ccc1O	none
CCOC(=O)c1c(C)[nH]c(C)c1S(=O)(=O)N(C)CC(=O)Nc1cccc(C)c1	none
O=C1NN(c2ccccc2)C(=O)/C1=C\c1ccc(-c2cc([N+](=O)[O-])ccc2O)o1	PAFAH2 FP inh 30.5, PAFAH1B3 FP inh 32.9 (no result: pPAFAH FP inh)
Cc1ccc(S(=O)(=O)NN=C2CCCc3ccccc32)cc1	none (no result: PAFAH2 FP inh, pPAFAH FP inh, PAFAH1B3 FP inh, PAFAH1B2 FP inh, ATG4B inhibitor)
CCOc1cc(/C=N/N=C2/NC(=O)C(CC(=O)O)S2)ccc1OCc1ccccc1Cl (stereo not drawn)	pPAFAH FP inh 26
Cc1ccc(Cn2c(C(C)Nc3nc(-c4ccc(Cl)c([N+](=O)[O-])c4)cs3)nc3cc(C(F)(F)F)ccc32)cc1 (stereo not drawn)	none
CC(=O)c1c[nH]c(C(=O)Nc2ccc(N3CCCCCC3)cc2)c1	none
COc1cc(/C=C2\SC(=O)N(Cc3ccc(F)cc3)C2=O)cc([N+](=O)[O-])c1O	none (no result: pPAFAH FP inh)
COC(=O)C(=Cc1ccc(-c2ccsc2C(=O)OC)o1)C(=O)OC	none
COc1ccc(NC(=O)c2cc3c(Cl)nc4ccccc4c3s2)cc1OC	pPAFAH FP inh 27.1
COc1ccccc1N1CCN(c2ccc3c(c2)S(=O)(=O)c2cccc(C(=O)NCc4cccc(F)c4)c2C3=O)CC1	none (no result: PAFAH2 FP inh, pPAFAH FP inh, PAFAH1B3 FP inh, PAFAH1B2 FP inh, ATG4B inhibitor)
Cc1cc2nc3ccc(N(C)C)cc3nc2cc1N	PAFAH2 FP inh 46, pPAFAH FP inh 32, PAFAH1B3 FP inh 32, PAFAH1B2 FP inh 31
O=c1c2ccccc2nc(SCc2nnc(-c3ccccc3Br)o2)n1-c1ccccc1	ATG4B inhibitor 45
CC(/C=N/NC(=O)NC1CCCCC1)=C\c1ccccc1	pPAFAH FP inh 29
CCOc1ccc2nc(N(CCN(CC)CC)C(=O)c3cccc([N+](=O)[O-])c3)sc2c1	none
COc1ccc(NC(=O)c2cccc(N3C(=O)C4C5C=CC(C6CC56)C4C3=O)c2)cc1 (stereo not drawn)	none
O=C(c1ccc2c(=O)n(Cc3ccccc3)c(=S)[nH]c2c1)N1CCCC1	PAFAH1B2 FP inh 26
O=Cc1ccccc1OCCOc1ccccc1C=O	ATG4B inhibitor 71
Cc1ccc(CN=C2NC(=O)C(CC(=O)NCCc3ccccc3)S2)cc1 (stereo not drawn)	PAFAH1B2 FP inh 42.4 (no result: ATG4B inhibitor)
CCCCn1nc(NS(=O)(=O)c2cccc3nonc23)c2cc3cccc(C)c3nc21	pPAFAH FP inh 32.2
CC(C)CC(=O)O/N=C1\C(=O)N(Cc2ccc(Cl)cc2)c2ccc([N+](=O)[O-])cc21	pPAFAH FP inh 35 (no result: PAFAH2 FP inh, DAGLB inhibitor, PAFAH1B3 FP inh, PAFAH1B2 FP inh, ATG4B inhibitor)
COc1cccc(Nc2nc3ccccc3nc2NS(=O)(=O)c2cccs2)c1	pPAFAH FP inh 32.1
CCOc1ccc(N(CC(=O)NCCc2ccc(Cl)cc2)S(=O)(=O)c2c(C)[nH]c(=O)[nH]c2=O)cc1	PAFAH1B2 FP inh 28
